The supplement of paper PMC11150407
In all, about 2,100 compounds went through this assay and about 180 (8.6%) showed an effect of 50% or more. Many of the other results were omitted from the sample, so strong results are more common in it than they were.

System: MOLM1 and UCSD/AML1 (averaged)
Assay: cell viability relative to DMSO control (POC); higher = less growth inhibition
Conditions: 1 µM; 72 h
Experimental: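 Primary viability screen in the 3q26 EVI1-high AML cell lines MOLM1 and UCSD/AML1 (1.5e3 cells/well, 384-well), compounds at 1 uM for 72 h. ATP CellTiter-Glo read-out given as percent of viable cells over DMSO control (POC), averaged over duplicates. DMSO was the negative control and 5 uM etoposide the positive control. This mapping covers the MicroSource Spectrum and Selleck anticancer libraries (drug names).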

Structure (SMILES)	cell viability [%]
O=C(O)Cc1cnc[nH]1	101
CC1(C)C(=O)C=C[C@@]2(C)C1=C(O)C(=O)[C@]1(C)[C@@H]2CC[C@@]2(C)[C@H](c3ccoc3)C[C@H]3O[C@]321	85.9
COC(=O)NC(=S)Nc1ccccc1NC(=S)NC(=O)OC	116
CO[C@H]1[C@H](O)[C@H](O[C@H]2CC[C@@]3(C=O)[C@H](CC[C@@H]4[C@@H]3CC[C@]3(C)[C@@H](C5=CC(=O)OC5)CC[C@]43O)C2)O[C@@H](C)[C@@H]1O	1.75
O=[N+]([O-])O[C@@H]1CO[C@H]2[C@@H]1OC[C@@H]2O	98.1
CC(C)(C)C(=O)C(Oc1ccc(Cl)cc1)n1cncn1 (stereo not given)	99.8
O=c1ccc2c(O)c3ccoc3cc2o1	91.2
COC(=O)[C@@H]1C[C@H](OC(C)=O)C(=O)[C@H]2[C@@]1(C)CC[C@H]1C(=O)O[C@H](c3ccoc3)C[C@]21C	104
CCC(C)C(=O)OC1CC2(C)C(c3ccoc3)OC(=O)CC23OC2(C)OC34C(OC(=O)C(C)C)C3(O)C(OC(=O)C5(C)OC5C)C5(C)CC3(O)C(C)(C5CC(=O)OC)C14O2 (stereo not given)	91.2
O=C(NC(=O)c1c(F)cccc1F)Nc1cc(Cl)c(OC(F)(F)C(F)C(F)(F)F)cc1Cl (stereo not given)	93.9
NC(=O)c1ccc(N)nc1	88
COc1cc2ccc(=O)oc2c2ccoc12	104
C[C@H]1C(=O)O[C@@H]2CCN3CC=C(COC(=O)[C@](C)(O)[C@]1(C)O)[C@H]23	103
CC1=C2C(=CO[C@H](C)[C@H]2C)C(O)=C(C(=O)O)C1=O	104
CN1C2CCC1CC(O)C2 (stereo not given)	109
CC[C@@]1(O)C(=O)OCc2c1cc1n(c2=O)Cc2cc3ccccc3nc2-1	1.42
COc1cc2c(cc1O)C[C@H]1c3c(cc(O)c(OC)c3-2)CCN1C	99
C[C@@H]1C[C@@H]([C@H](O)CC2CC(=O)NC(=O)C2)C(=O)[C@@H](C)C1	18.4
CN1CCc2cc3c(cc2C1O)OCO3 (stereo not given)	102
COC(=O)C(c1ccccc1)C1CCCCN1 (stereo not given)	89.3
CC(=O)O[C@@H]1[C@H]2CC[C@H]3[C@@](C)(O)[C@@H]4C[C@H](O)C(C)(C)[C@@]4(O)[C@H](O)C[C@@]13C[C@@]2(C)O	100
CC1(C)N([O-])[N+](=O)C1(C)Br (stereo not given)	109

Structure (SMILES)	cell viability [%]
CC[C@@H](C)C(=O)O[C@H]1[C@H](O)[C@H]2[C@@H](CN3C[C@@H](C)CC[C@H]3[C@@]2(C)O)[C@@H]2C[C@]34O[C@]5(O)[C@@H](OC(=O)[C@@](C)(O)CC)CC[C@@]3(C)[C@@H]5[C@@H](OC(C)=O)[C@@H](OC(C)=O)[C@H]4[C@@]21O	89.1
O=C1C=C2C(=CCOC2O)O1 (stereo not given)	1.61
CC(=O)C1CCC2C3CCC4C[C@H](O)CCC4(C)C3C[C@H](O)C12C (stereo partly drawn) [DIHYDROXY (3alpha,12alpha)PREGNAN-20-ONE]	105
C[C@]12CCC(=O)C=C1C=C[C@@H]1[C@@H]2CC[C@@]2(C)[C@H]1CC[C@@]2(O)CCC(=O)O	111
C[C@@H]1C[C@H](O)[C@@]2(O)[C@]13CC(=O)OC[C@@]2(C)[C@@](C)(O)C(=O)C3	92.3
CCCCCCCCCCCCCCCC[n+]1ccccc1	62.3
CC(C)[C@]12O[C@H]1[C@@H]1O[C@]13[C@]1(O[C@H]1C[C@H]1C4=C(CC[C@@]13C)C(=O)OC4)[C@@H]2O [Triptolide]	2.21
C[C@@H]1C(=O)O[C@H]2[C@H]1CC[C@@]1(C)C=CC(=O)[C@@]3(C)O[C@@]213 [EPOXY (4,5alpha)-4,5-DIHYDROSANTONIN]	95.7
CCN1C[C@]2(OC(=O)c3ccccc3NC(C)=O)CC[C@H](OC)[C@@]34[C@@H]2C[C@@H]([C@@H]13)[C@@]1(O)C[C@H](OC)[C@H]2C[C@@H]4[C@]1(O)[C@H]2OC	96.8
CC(O)(CS(=O)(=O)c1ccc(F)cc1)C(=O)Nc1ccc(C#N)c(C(F)(F)F)c1 (stereo not given) [Bicalutamide (Casodex)]	101
CC[C@@H](C(=O)[C@@H](C)[C@@H](O)[C@H](C)[C@@H]1O[C@@H]([C@@H](CC)C(=O)O)CC[C@@H]1C)[C@H]1O[C@]2(C=C[C@@H](O)[C@]3(CC[C@@](C)([C@H]4CC[C@](O)(CC)[C@H](C)O4)O3)O2)[C@H](C)C[C@@H]1C [Salinomycin (Procoxacin)]	68.4
CCC(C)C(=O)O[C@@H]1C[C@@]2(C)[C@H](c3ccoc3)OC(=O)CC23OC2(C)O[C@]14[C@]1(C)[C@@H](CC(=O)OC)C5(C)CC1(O)[C@](O)(C5OC(=O)C1(C)OC1C)[C@@H](OC(C)=O)[C@]34O2 (stereo not given in full)	95.6
CC(C)(O)[C@@H]1[C@H]2OC(=O)[C@@H]1[C@]1(O)C[C@H]3O[C@]34C(=O)O[C@H]2[C@]14C	87.8
CC[C@@H](C(=O)[C@@H](C)[C@@H](O)[C@H](C)[C@@H]1O[C@@H]([C@@H](CC)C(=O)O)CC[C@@H]1C)[C@H]1O[C@]2(C=C[C@@H](O)[C@]3(CC[C@@](C)([C@H]4CC[C@](O)(CC)[C@H](C)O4)O3)O2)[C@H](C)C[C@@H]1C	20.9
C[C@]12CC[C@H]3[C@@H](CC[C@]4(O)C[C@@H](O)CC[C@]34C=O)[C@@]1(O)CC[C@@H]2C1=CC(=O)OC1	3.15
CCN1C[C@]2(COC)[C@H](O)C[C@H](OC)[C@@]34[C@@H]5C[C@@]6(O)[C@H](OC(=O)c7ccccc7)[C@@H]5[C@@](OC(C)=O)([C@@H]([C@H](OC)[C@H]23)[C@@H]14)[C@@H](O)[C@@H]6OC	100
CN[C@@H](C)[C@@H](O)c1ccccc1	105
COc1cc2c(cc1O)CCN[C@@H]2C	112
CC[C@@]1(O)C[C@H](O[C@H]2C[C@H](N(C)C)[C@H](O)[C@H](C)O2)c2c(cc3c(c2O)C(=O)c2c(O)ccc(O)c2C3=O)[C@H]1C(=O)OC	0.762
C[C@@H](CO)NC(=O)[C@@H]1C=C2c3cccc4[nH]cc(c34)C[C@H]2N(C)C1	102
CC1=C(O)C(=O)C=C2C1=CC=C1[C@@]2(C)CC[C@@]2(C)[C@@H]3C[C@](C)(C(=O)O)CC[C@]3(C)CC[C@]12C	30.1
CC(C)c1ccc2c(c1O)CC[C@H]1C3=C(CC[C@]21C)C(=O)OC3	89.3

Structure (SMILES)	cell viability [%]
CC[C@H]1[C@@H]2C[C@H]3[C@@H]4N(C)c5ccccc5[C@]45C[C@@H]([C@@H]2[C@H]5O)N3[C@@H]1O	109
C=C[C@H]1CN2CC[C@H]1C[C@@H]2[C@@H](O)c1ccnc2ccccc12	113
COc1ccc(C[C@H]2NC[C@H](O)[C@H]2OC(C)=O)cc1	3.59
C[N+]1(C)CCc2cc3c(cc2[C@H]1[C@@H]1OC(=O)c2c1ccc1c2OCO1)OCO3	104
Cc1nccc2c1[nH]c1cc(O)ccc12	81
C[C@@H]1CC[C@@]2(OC1)O[C@H]1[C@@H](O)[C@H]3[C@@H]4CC[C@H]5C[C@@H](O[C@@H]6O[C@H](CO)[C@H](O[C@@H]7O[C@H](CO)[C@@H](O)[C@H](O[C@@H]8OC[C@@H](O)[C@H](O)[C@H]8O)[C@H]7O[C@@H]7O[C@H](CO)[C@H](O)[C@H](O[C@@H]8O[C@H](CO)[C@@H](O)[C@H](O)[C@H]8O)[C@H]7O)[C@H](O)[C@H]6O)[C@H](O)C[C@]5(C)[C@H]4CC[C@]3(C)[C@H]1[C@@H]2C	92.7
O=C1NC(=O)C(=O)C(=O)N1	100
O=c1[nH]c2ccccc2n1C1CCN(CCCC(c2ccc(F)cc2)c2ccc(F)cc2)CC1	94.7
C[C@H]1CC[C@]2(NC1)O[C@H]1C[C@H]3[C@@H]4CC[C@H]5C[C@@H](O[C@@H]6O[C@H](CO)[C@H](O[C@@H]7O[C@H](CO)[C@@H](O)[C@H](O[C@@H]8OC[C@@H](O)[C@H](O)[C@H]8O)[C@H]7O[C@@H]7O[C@H](CO)[C@@H](O)[C@H](O)[C@H]7O)[C@H](O)[C@H]6O)CC[C@]5(C)[C@H]4CC[C@]3(C)[C@H]1[C@@H]2C	65.2
CC(C)=CCCC1(C)C=Cc2c(O)c3c(c(CC=C(C)C)c2O1)OC12C(CC4CC1C(C)(C)OC2(C/C=C(/C)C(=O)O)C4O)C3=O (stereo not given)	94.1
O=c1c2ccccc2[se]n1-c1ccccc1	97.5
C=C(C)[C@H]1Cc2c(ccc3c(=O)c4c(oc23)COc2cc(OC)c(OC)cc2-4)O1	106
C[C@H]1CC[C@]2(NC1)O[C@H]1C[C@H]3[C@@H]4CC[C@H]5C[C@@H](O)CC[C@]5(C)[C@H]4CC[C@]3(C)[C@H]1[C@@H]2C	93.3
O=C1C=CC(=O)c2ccccc21	89.5
CC(=O)O[C@H]1[C@H]2[C@@H](OC(=O)Cc3ccccc3)[C@@H](C)C[C@]2(OC(C)=O)C(=O)/C(C)=C/[C@@H]2[C@H](CC[C@@]13CO3)C2(C)C	96.8
CC(=O)OC1CCC23C(=O)OC45CCC(C6=CC(=O)OC6)C4(C)CCC2C5CCC3(O)C1 (stereo not given)	5.23
COc1c2c(cc3c1OCO3)CCN(C)C2	119
C[C@@H]1O[C@@H](O[C@H]2C[C@@H](O)[C@]3(CO)[C@H]4[C@H](O)C[C@]5(C)[C@@H](C6=CC(=O)OC6)CC[C@]5(O)[C@@H]4CC[C@]3(O)C2)[C@H](O)[C@H](O)[C@H]1O	1.94
CN1C[C@H](C(=O)N[C@]2(C)O[C@@]3(O)[C@@H]4CCCN4C(=O)[C@H](Cc4ccccc4)N3C2=O)C=C2c3cccc4[nH]cc(c34)C[C@H]21	48.2
C[C@]12C=CC(=O)C=C1CC[C@@H]1[C@@H]2CC[C@]2(C)C(=O)CC[C@@H]12	101
C[C@H]1O[C@H](O[C@H]2[C@H](O)[C@@H](O)[C@@H](O)[C@H](O)[C@@H]2O)[C@@H](N)C[C@@H]1NC(=N)C(=O)O	103
